Results on 5 compounds are retold here after PubChem BioAssay.

Activity calls are given as the source filed them.

The test system of assay [1] is Plasmodium falciparum Sir2 (PF13_0152, Sir2A). The experiment in a line: pfSir2 binders on small-molecule microarrays, primary screen, biochemical, small-molecule microarray, 635 nm fluorescence (AID 1098).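 Further: score merges spot fluorescence intensity with its signal-to-noise ratio.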 As to conditions: small-molecule microarray binding, fluorescence 635 nm; higher = more signal.
A short description of assay [2]: small-molecule microarray binders of probe aDKK1, primary screen, biochemical, biotinylated probe, 635/667 nm fluorescence (AID 1099).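 Further: score merges 667nm spot fluorescence with signal to noise across triplicate slides.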 As to conditions: higher = more signal.
A short description of assay [3]: small-molecule microarray binders of probe aCHRDL2, primary screen, biochemical, biotinylated probe, 635/667 nm fluorescence (AID 1100). As to conditions: higher = more signal.
Assay [4] can be described thus: splicing luciferase reporter signal modulators, primary screen, spliceosome inhibition project, cell-based, HEK293, splice +/- reporter (AID 1101).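 Further: HEK293 cells carrying a splicing-competent luciferase reporter gene; test concentration not given here.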 Conditions: luminescence, 24 h, higher = more signal, called active from +8 up or from −8 down. Background: Reporter assays use an easily measured gene product as a stand-in for the process of interest.
Assay [5] addresses Fibroblast growth factor 10 (Homo sapiens) (UniProt O15520). Briefly: FGF10 binders on small-molecule microarrays, primary screen, biochemical, small-molecule microarray, 635 nm fluorescence (AID 1102). As to conditions: FGF10 binding, fluorescence 635 nm, higher = more signal.
The subject of assay [6] is glycogen synthase kinase-3 (GSK3A per assay name; protocol says GSK3B). Briefly: GSK3 binders on small-molecule microarrays, primary screen, biochemical, small-molecule microarray, 635 nm fluorescence, GSK3A (AID 1103). Further: the record names both GSK3A and GSK3B. As to conditions: small-molecule microarray binding, fluorescence 635 nm; higher = more signal.
For assay [7], the target named is Epidermal growth factor receptor (Homo sapiens) (UniProt P00533). Briefly: EGFR binders on small-molecule microarrays, primary screen, biochemical, small-molecule microarray, 635 nm fluorescence (AID 1104).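 Further: score merges 667 nm emission intensity with spot signal to noise over triplicate slides.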 Conditions: EGFR binding, higher = more signal.
The target in assay [8] is Follistatin-related protein 3 (Homo sapiens) (UniProt O95633). Briefly: FSTL3 binders on small-molecule microarrays, primary screen, biochemical, small-molecule microarray, 635 nm fluorescence (AID 1105).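 Further: score merges emission near 667 nm and signal to noise per printed spot across three slides.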 Conditions: FSTL3 binding, higher = more signal.
The target of assay [9] is Dickkopf-related protein 1 (Homo sapiens) (UniProt O94907). Briefly: DKK1 binders on small-molecule microarrays, primary screen, biochemical, small-molecule microarray, 635 nm fluorescence scan (AID 1106).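 Further: score merges emission near 667 nm with signal to noise over three replicate slides.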 As to conditions: DKK1 binding, higher = more signal.
For assay [10], the system named is Inhibin beta A chain (activin A). Briefly: INHBA (activin A) binders on microarrays, primary screen, biochemical, small-molecule microarray, 635 nm fluorescence scan (AID 1107).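 Further: mouse activin A protein probed at 4.33 µg/mL on printed slides; score merges bound-protein fluorescence near 667 nm with spot signal-to-noise.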 As to conditions: small-molecule microarray binding, higher = more signal.
For assay [11], the system named is Human papillomavirus type 1a protein E7 (residues 44-93). The experiment in a line: HPV1a E7 fragment binders on microarrays, primary screen, biochemical, small-molecule microarray, residues 44-93, 635 nm fluorescence (AID 1108).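 Further: E7 fragment applied at 1 µg/mL in TBST for 1 h at 4 C; score combines spot fluorescence with its signal to noise ratio.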 As to conditions: small-molecule microarray binding, fluorescence 635 nm; higher = more signal.
A short description of assay [12]: modulators of HCV replicon luciferase signal, primary screen, HCV replication inhibitor project, Huh7 cells, luciferase reporter (AID 1109).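 Further: huh7 hepatoma cells harbouring a luciferase neomycin HCV replicon reporter; luciferase luminescence as measure of HCV replicon replication; test concentration not given here.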 As to conditions: 48 h, higher = more signal. Background: A replicon is a self-replicating genome or part of one, used to study replication in cells.
Assay [13] has as its target Left-right determination factor 2 (Homo sapiens) (UniProt O00292). The experiment in a line: LEFTY2 binders on small-molecule microarrays, primary screen, biochemical, small-molecule microarray, 635 nm fluorescence scan (AID 1110). Conditions: LEFTY2 binding, higher = more signal.
Assay [14] addresses Calmodulin-1 (Homo sapiens) (UniProt P0DP23). The experiment in a line: CALM1 binders on microarrays, EGTA buffer, profiling panel, biochemical, small-molecule microarray, Cy5-labelled CALM1 (AID 1111).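 Further: labelled calmodulin applied in Tris saline Tween buffer holding calcium plus EGTA and DTT.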 Conditions: Cy5-CALM1 binding fluorescence, higher = more signal.
Assay [15] shares this target. The experiment in a line: calcium-bound CALM1 binders on microarrays, profiling panel, artefact control for SMM control-protein annotation, biochemical, small-molecule microarray, Cy5-labelled CALM1, plus calcium (AID 1112).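 Further: score merges spot fluorescence with signal to noise from triplicate slides.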 As to conditions: Cy5-CALM1 binding fluorescence, higher = more signal.
The nature of assay [16]: small-molecule microarray binders of probe aWnt5a, primary screen, biochemical, biotinylated probe, 635/667 nm fluorescence (AID 1113).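 Further: score merges 667 nm fluorescence intensity with signal-to-noise per printed feature.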 Conditions: higher = more signal.
A short description of assay [17]: small-molecule microarray binders of probe aShh, primary screen, biochemical, biotinylated probe, 635/667 nm fluorescence (AID 1114).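 Further: probe is biotin-labelled aShh protein from a stem cell growth factor screen; measures binding of labelled protein to compounds printed on the slide; score merges feature fluorescence at 667 nm with signal-to-noise.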 Conditions: higher = more signal.
Assay [18] in a line: small-molecule microarray binders of probe aNog, primary screen, biochemical, biotinylated probe, 635/667 nm fluorescence (AID 1115).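 Further: probe is biotinylated aNog protein used at 0.15 µg/mL for 1 h at 4 C; z-score combines 667 nm fluorescence of each spot with its signal to noise.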 Conditions: higher = more signal.
Assay [19] concerns the target Torsin-1A-interacting protein 1 (Homo sapiens) (UniProt Q5JTV8). Briefly: LAP1 binders from COS7 cell lysate, primary screen, small-molecule microarray, 635/667 nm fluorescence (AID 1116). As to conditions: COS7-hLAP1 lysate binding, 635 nm fluorescence, higher = more signal.
Assay [20] addresses Alpha-bungarotoxin (Bungarus multicinctus) (UniProt P60615). Briefly: alpha-bungarotoxin binders on microarray, profiling panel, artefact control for SMM control protein annotation, biochemical, small-molecule microarray, Alexa647 label, 635/667 nm fluorescence (AID 1117). Conditions: alpha-BTX-A647 binding fluorescence, higher = more signal.

Fibroblast growth factor 10 (Homo sapiens), sequence (O15520 whole entry, looked up): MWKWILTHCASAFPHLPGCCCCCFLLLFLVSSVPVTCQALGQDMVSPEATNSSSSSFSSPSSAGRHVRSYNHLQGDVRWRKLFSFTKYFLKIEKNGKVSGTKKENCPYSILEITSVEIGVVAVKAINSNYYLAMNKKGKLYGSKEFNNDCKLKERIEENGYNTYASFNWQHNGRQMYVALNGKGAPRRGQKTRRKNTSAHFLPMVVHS
Dickkopf-related protein 1 (Homo sapiens), sequence (O94907 whole entry, looked up): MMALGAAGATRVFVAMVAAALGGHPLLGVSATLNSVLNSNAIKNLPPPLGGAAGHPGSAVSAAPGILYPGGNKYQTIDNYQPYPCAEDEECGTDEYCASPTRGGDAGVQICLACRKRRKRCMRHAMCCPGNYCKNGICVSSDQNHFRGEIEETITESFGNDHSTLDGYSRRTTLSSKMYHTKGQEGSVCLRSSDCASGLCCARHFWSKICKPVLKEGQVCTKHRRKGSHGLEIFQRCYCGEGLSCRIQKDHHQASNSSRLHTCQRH
Follistatin-related protein 3 (Homo sapiens), sequence (O95633 whole entry, looked up): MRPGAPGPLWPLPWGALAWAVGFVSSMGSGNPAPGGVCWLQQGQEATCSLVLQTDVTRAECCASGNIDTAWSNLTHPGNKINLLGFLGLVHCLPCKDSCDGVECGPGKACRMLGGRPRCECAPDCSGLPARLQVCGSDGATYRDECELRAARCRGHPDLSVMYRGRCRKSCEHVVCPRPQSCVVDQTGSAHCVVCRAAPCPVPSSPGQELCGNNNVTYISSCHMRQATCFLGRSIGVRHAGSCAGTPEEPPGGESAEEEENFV
Alpha-bungarotoxin (Bungarus multicinctus), sequence (P60615 whole entry, looked up): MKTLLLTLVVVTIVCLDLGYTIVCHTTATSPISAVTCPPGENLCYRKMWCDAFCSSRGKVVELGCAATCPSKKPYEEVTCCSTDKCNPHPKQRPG
Torsin-1A-interacting protein 1 (Homo sapiens), sequence (Q5JTV8 whole entry, looked up): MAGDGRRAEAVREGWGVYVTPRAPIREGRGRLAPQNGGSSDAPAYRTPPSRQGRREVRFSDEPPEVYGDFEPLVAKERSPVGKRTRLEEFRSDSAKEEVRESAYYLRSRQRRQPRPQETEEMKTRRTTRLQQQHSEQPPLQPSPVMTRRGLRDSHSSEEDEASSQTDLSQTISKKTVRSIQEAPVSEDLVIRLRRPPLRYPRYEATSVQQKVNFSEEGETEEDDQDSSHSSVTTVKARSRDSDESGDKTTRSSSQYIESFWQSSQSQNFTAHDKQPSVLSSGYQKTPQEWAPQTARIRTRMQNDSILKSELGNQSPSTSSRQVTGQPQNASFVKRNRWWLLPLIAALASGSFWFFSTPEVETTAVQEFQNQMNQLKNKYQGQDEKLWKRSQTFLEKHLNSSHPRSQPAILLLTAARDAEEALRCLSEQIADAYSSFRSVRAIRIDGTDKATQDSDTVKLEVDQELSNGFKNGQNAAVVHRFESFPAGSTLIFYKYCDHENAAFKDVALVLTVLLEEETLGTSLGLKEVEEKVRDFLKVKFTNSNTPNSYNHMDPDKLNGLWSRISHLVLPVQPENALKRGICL
Left-right determination factor 2 (Homo sapiens), sequence (O00292 whole entry, looked up): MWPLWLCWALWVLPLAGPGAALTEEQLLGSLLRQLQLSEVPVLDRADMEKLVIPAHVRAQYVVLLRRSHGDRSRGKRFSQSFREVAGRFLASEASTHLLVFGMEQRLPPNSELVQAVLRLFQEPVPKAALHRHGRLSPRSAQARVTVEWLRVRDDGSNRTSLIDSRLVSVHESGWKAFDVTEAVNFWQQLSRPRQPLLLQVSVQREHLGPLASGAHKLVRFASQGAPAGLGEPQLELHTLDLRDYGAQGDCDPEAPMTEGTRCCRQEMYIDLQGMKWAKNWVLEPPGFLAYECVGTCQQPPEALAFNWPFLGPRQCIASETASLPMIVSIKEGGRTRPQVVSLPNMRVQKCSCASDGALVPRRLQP
Epidermal growth factor receptor (Homo sapiens), sequence (P00533 whole entry, looked up): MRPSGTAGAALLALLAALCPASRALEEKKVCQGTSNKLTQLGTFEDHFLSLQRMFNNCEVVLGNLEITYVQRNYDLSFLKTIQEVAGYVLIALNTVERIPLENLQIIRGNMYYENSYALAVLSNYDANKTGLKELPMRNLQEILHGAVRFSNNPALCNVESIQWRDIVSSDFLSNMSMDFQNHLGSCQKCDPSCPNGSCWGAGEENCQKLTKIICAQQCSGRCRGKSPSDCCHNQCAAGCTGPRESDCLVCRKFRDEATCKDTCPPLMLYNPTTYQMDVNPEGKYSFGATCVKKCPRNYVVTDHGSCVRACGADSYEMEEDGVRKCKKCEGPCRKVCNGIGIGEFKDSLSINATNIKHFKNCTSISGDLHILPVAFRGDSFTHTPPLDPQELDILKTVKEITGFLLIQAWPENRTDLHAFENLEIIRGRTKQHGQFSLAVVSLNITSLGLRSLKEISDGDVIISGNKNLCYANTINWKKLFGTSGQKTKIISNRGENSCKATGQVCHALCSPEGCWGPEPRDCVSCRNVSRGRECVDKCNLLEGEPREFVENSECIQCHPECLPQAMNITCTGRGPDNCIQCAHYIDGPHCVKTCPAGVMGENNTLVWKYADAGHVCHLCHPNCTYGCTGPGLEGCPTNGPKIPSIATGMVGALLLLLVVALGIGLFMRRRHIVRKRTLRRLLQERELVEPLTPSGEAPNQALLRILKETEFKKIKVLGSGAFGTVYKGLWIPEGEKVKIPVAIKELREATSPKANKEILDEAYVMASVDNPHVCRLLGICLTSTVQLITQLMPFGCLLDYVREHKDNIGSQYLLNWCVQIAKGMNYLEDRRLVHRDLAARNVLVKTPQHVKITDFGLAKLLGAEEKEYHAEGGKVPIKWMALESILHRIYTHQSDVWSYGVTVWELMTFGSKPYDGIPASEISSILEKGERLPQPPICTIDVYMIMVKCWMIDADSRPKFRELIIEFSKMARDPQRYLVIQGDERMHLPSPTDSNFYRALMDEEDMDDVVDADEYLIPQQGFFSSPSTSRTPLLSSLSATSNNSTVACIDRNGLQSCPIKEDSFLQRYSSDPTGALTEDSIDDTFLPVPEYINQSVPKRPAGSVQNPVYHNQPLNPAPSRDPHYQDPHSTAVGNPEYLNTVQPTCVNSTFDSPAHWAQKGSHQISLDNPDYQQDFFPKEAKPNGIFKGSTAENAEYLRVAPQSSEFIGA

Take `CN1CCC(CCCO)=CC1c1ccc(CN2CCCC2)cc1` (stereo not given): the composite z-score in [1] amounted to 0.988; in [2], 0.331; in assay [3], 0.756; in assay [5], 1.3; in [6] it was 1.3; in assay [7] it was 1.64. Also, the composite z-score in assay [8] is 1.48; in [9] it was 1.74; in assay [10] it was 1.86; in assay [11], 1.25; in [13], 1.3; in [14] it was -0.561. Further, the composite z-score in assay [15] is -0.938; in [16] it was 0.0215; in [17] it was 0.441; in [18], 0.215; in assay [19], 1.49; in [20], 1.34. The values for the z-score in assay [4] and in assay [12] were 0.873 (inactive) and -1.94, respectively.
`COCCCNC(=O)[C@@]1(c2ccc([N+](=O)[O-])cc2)CC(=O)N(CC23CC4CC(CC(C4)C2)C3)[C@@H]1c1ccc(CO)cc1`: the composite z-score in [1] is 1.61; in assay [2], 0.0245; in assay [3], -0.0133; in assay [5], 1.22; in assay [6], 1.31; in assay [7], 0.905. Also, the composite z-score in [8] was 1.48; in assay [9], 1.08; in [10], 0.703; in [11], 1.37; in assay [13], 1.13; in assay [14] it was -0.121. Further, the composite z-score was -0.548 in assay [15]; -0.109 in [16]; -0.0119 in [17]; -0.761 in assay [18]; 0.422 in assay [19]; 0.572 in [20]. The z-score is 0.00653 (inactive) in assay [4] and -2.47 in assay [12].
For the compound `CC(C)C[C@@H]1NC(=O)[C@@H]2C[C@H](C(=O)NCCCCCC[N+](C)(C)C)[C@H](c3ccc(O)cc3)N2C1=O`, the composite z-score is 1.38 in assay [1]; 0.026 in [2]; 0.0989 in assay [3]; 0.623 in [5]; 1.21 in assay [6]; 0.29 in assay [7]. For the same compound, the composite z-score amounted to 0.706 in assay [8]; 0.977 in [9]; 0.987 in assay [10]; 1.15 in [11]; 0.424 in [13]; 0.669 in assay [14]. In addition, the composite z-score in [15] was -1.15; in assay [16], -0.208; in [17], 0.246; in assay [18] it was -0.158; in [19], 0.912; in assay [20], 2. Also, the z-score in [4] is 0.00513 (inactive); in assay [12] it was 0.0338.
As for `CC(C)c1ccc(NN2C(C(O)c3ccc(N(C)C)cc3)C=CC3C(=O)N(c4ccccc4)C(=O)C32)cc1` (stereo not given), the composite z-score amounted to 1.24 in assay [1]; 0.64 in assay [2]; 0.947 in assay [3]; 0.782 in [5]; 0.267 in [6]; 0.0151 in assay [7]. For the same compound, the composite z-score in [8] was found to be 1.25; in [9], 0.469; in assay [10], 0.898; in assay [11], 1.42; in [13] it was 0.0148; in assay [14], 1.44. For the same compound, the composite z-score worked out at 0.176 in assay [15]; 0.0317 in assay [16]; 0.13 in assay [17]; 0.842 in assay [18]; 0.488 in assay [19]; 1.73 in assay [20]. The z-score is -0.132 (inactive) in assay [4] and 1.61 in [12].
As for `O=C(NCc1ccccc1)[C@]1(CCS(=O)(=O)c2ccccc2)N=C(c2ccc(OCCCO)cc2)O[C@@H]1c1ccccc1`, the composite z-score in assay [1] was found to be 1.31; in assay [2] it was 0.255; in assay [3], 0.264; in assay [5], 1.42; in assay [6], 1.32; in [7], 0.325. For the same compound, the composite z-score in [8] is 1.41; in assay [9], 0.168; in [10], 0.604; in assay [11], 1.15; in [13] it was 0.554; in assay [14] it was 1.53. In addition, the composite z-score in assay [15] was 0.206; in [16], 0.0579; in assay [17], 0.182; in [18], 0.0539; in [19] it was 0.51; in [20], 0.452. In addition, the z-score in [4] is 0.637 (inactive); in assay [12], -2.05.
